# Activity calls are given as the source filed them.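 Rule for the calls: active = glucocerebrosidase enzyme activity raised in patient cells of every tested mutation; inactive = no rise in glucocerebrosidase activity for any mutation.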
# Molecular target: Lysosomal acid glucosylceramidase (Homo sapiens) (UniProt P04062)
# Test: Extended Characterization of Activators of N370S glucocerebrosidase as a Potential Chaperone Treatment of Gaucher Disease: Quantification of GCase activity
# Settings: Gaucher patient macrophages, GCase 4MU fluorescence
# Description: Glucocerebrosidase (GCase) catalyzes the hydrolysis of beta-glucocerebroside to glucose and ceramide in lysosomes. Mutations in the glucocerebrosidase gene result in Gaucher disease, an autosomal recessive lysosomal storage disorder. Many of the mutations encountered in patients with Gaucher disease are missense alterations that may cause misfolding, decreased stability and/or mistrafficking of this lysosomal protein. […] These inhibitors include iminosugar analogs and other inhibitors that were discovered as part of previous work. However, the enhancement of enzyme activity by the chaperone action of an enzyme inhibitor must be balanced against the direct inhibition of the enzyme. […] In this extended characterization of our probe, we have further characterized the activity of ML198 in patient-derived cellular models of Gaucher disease. In Gaucher-derived macrophages from 17 patients, with 4 separate mutation, we quantified GCase activity using a fluorescence read-out. NIH Chemical Genomics Center [NCGC] NIH Molecular Libraries Probe Production Centers Network [MLPCN] […]
# Treated cells were cultured in black 96-well plates. After adding 100 µl assay buffer (200 mM sodium acetate (pH4), 5 mM 4MU-betaGlu and protease inhibitor cocktail (Sigma), cells were incubated for 1 hr at 37 degrees C. The reaction was halted using a stop solution (1 M NaOH and 1 M Glycine) and fluorescence measured.
# Chain of Lysosomal acid glucosylceramidase (Homo sapiens) (P04062 40-536 N409S): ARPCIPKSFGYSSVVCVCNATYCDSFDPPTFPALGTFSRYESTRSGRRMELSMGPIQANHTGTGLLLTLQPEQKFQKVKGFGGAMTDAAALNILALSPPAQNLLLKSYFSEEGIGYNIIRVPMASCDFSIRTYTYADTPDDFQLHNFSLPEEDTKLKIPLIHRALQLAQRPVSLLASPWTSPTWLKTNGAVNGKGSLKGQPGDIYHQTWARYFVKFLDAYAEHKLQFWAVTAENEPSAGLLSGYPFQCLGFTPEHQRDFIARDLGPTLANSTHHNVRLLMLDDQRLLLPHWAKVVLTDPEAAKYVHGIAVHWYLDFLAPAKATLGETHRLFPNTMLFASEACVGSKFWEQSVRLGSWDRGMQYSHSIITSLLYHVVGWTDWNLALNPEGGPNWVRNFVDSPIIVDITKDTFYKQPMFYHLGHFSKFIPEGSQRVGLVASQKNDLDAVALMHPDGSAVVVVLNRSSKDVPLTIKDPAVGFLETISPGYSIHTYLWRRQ
row,Compound,outcome
1,C#Cc1ccc(NC(=O)c2cnn3c(C)cc(C)nc23)cc1,active; increased

# Reference: PubChem BioAssay AID652095 (National Center for Advancing Translational Sciences (NCATS), 2013)
